In PubChem BioAssay AID743287 (Broad Institute, 2014):
The whole screen tested about 370,000 compounds, of which about 2,300 (0.62%) were called active.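 The calls were made as follows: active = lowest replicate activation of at least 40%, so every replicate reaches that level; inactive = the rest.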 What follows is part of a selection rich in actives, with near analogues and random picks from the rest.

Experiment: primary screen for activators of insulin secretion dependent on glucose, INS-1E cells, GLuc reporter luminescence (AID 743287);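 also: 0% = median of neutral control wells and 100% = median of IBMX positive control wells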
Conditions: INS-1E GLuc reporter insulin secretion, 2-3 h, at 16.6 µM, stronger effect = higher value

| Compound | activation |
| --- | --- |
| CNC[C@H]1Oc2cc(C#CCOC)ccc2S(=O)(=O)N([C@@H](C)CO)C[C@H]1C | 4.43% (inactive) |
| COCC(=O)Nc1ccc2c(c1)OC[C@@H](C)N(Cc1ccccc1C(=O)O)C[C@@H](C)[C@H](OC)CN(C)C2=O | 4.87% (inactive) |
| COCCNc1nc(N)c([N+](=O)[O-])c(N2CCCCCC2)n1 | 52.3% (active) |
| OC(c1ccccc1)(c1ccccc1)C1CCN(CCCOc2ccc(-c3ccsc3)cc2)CC1 | 83.7% (active) |
| COc1cccc(NC(=O)N[C@H]2C=C[C@@H](CC(=O)Nc3ccc(-c4ccccc4)cc3)O[C@@H]2CO)c1 | 58.9% (inactive) |
| CN(CCC(=O)Nc1cc(S(=O)(=O)N(C)C)ccc1Cl)CC(=O)Nc1ccc(F)cc1 | -1.06% (inactive) |
| C=CCN(CC=C)S(=O)(=O)c1ccc(C(=O)Nc2sc3c(c2C(N)=O)CCCCC3)cc1 | 47.2% (active) |
| CCCc1nc(-c2cc3cc(C)ccc3[nH]c2=O)no1 | 43.8% (active) |
| Cc1noc(C)c1NC(=O)Nc1ccc2c(c1)CC(=O)N([C@@H](C)CO)C[C@H](C)[C@@H](CN(C)C(=O)Nc1ccc3c(c1)OCO3)O2 | 5.38% (inactive) |
| COc1ccc(CCNC(=O)c2nnc(CS(=O)(=O)c3ccccc3)o2)cc1OC | 6.41% (inactive) |
| CO[C@H]1CN(C)C(=O)c2cc(NS(C)(=O)=O)ccc2OC[C@@H](C)N(C(=O)NC(C)C)C[C@@H]1C | 8.6% (inactive) |
| CCN(CCO)C(=S)Nc1cc(C(=O)OC)ccc1C(=O)OC | 18% (inactive) |
| COc1ccc(C2OCC3(CO2)SC(=O)NC3=O)cc1OC (stereo not given) | 21.8% (inactive) |
| CCCc1cc(=O)n2[nH]c(C)c(-c3ccc(Cl)cc3)c2n1 | 43.7% (active) |
| C/C=C/c1ccc(OCCOc2ccc(C=O)cc2OC)c(OC)c1 | 10.7% (inactive) |
| CCCNC(=O)N1C[C@@H](O)COC[C@H]2O[C@H](CC(=O)N3CCC(Cc4ccccc4)CC3)CC[C@@H]21 | 2.87% (inactive) |
| NS(=O)(=O)c1ccc(CNC(=O)c2cc(S(=O)(=O)N3CCOCC3)ccc2N2CCCC2)cc1 | 46.1% (active) |
| C[C@@H]1CN([C@H](C)CO)C(=O)c2cc(NC(=O)NC3CCCCC3)ccc2O[C@@H]1CN(C)S(C)(=O)=O | -8.57% (inactive) |
| COc1cccc(S(=O)(=O)N2CCC3(CC2)CN[C@H](CO)c2c3c3ccc(OC)cc3n2C)c1 | -2.73% (inactive) |
| O=C(Nc1ccc(F)cc1)N1CC(=O)N2[C@H](CO)[C@H](c3ccc(C#Cc4ccccc4)cc3)[C@H]2C1 | -21.6% (inactive) |
| COc1ccc2c3c(n(C)c2c1)[C@H](CO)N(Cc1ccccc1Cl)CC31CN(C(=O)CN(C)C)C1 | 11.4% (inactive) |
| Nc1[nH]c(C(=O)c2ccccc2)c(-c2ccc(Br)cc2)c1C(=O)NC1CC1 | 2.55% (inactive) |
| Cc1noc(C)c1NC(=O)Nc1ccc2c(c1)C(=O)N([C@@H](C)CO)C[C@H](C)[C@@H](CN(C)C)O2 | 11.6% (inactive) |
| COc1ccc2c3c(n(C)c2c1)[C@@H](CO)N(Cc1ccccc1OC)CC31CN(CC2CCOCC2)C1 | 10% (inactive) |
| O=C(c1ccccc1F)N1CC(=O)N2[C@H](CO)[C@H](c3ccc(-c4cccnc4)cc3)[C@H]2C1 | 27.6% (inactive) |

| Compound | activation |
| --- | --- |
| O=C(Cc1cccnc1)N1CC(=O)N2[C@@H](CO)[C@@H](c3ccc(C#CC4CCCCC4)cc3)[C@@H]2C1 | -3.29% (inactive) |
| CNC(=O)C[C@H]1CC[C@@H]2[C@H](COc3ccc(NC(=O)C(C)C)cc3C(=O)N2C)O1 | 4.65% (inactive) |
| COC(=O)c1c(C)oc(C)c1S(=O)(=O)Nc1ccc(C(C)C)cc1 | 52.6% (active) |
| CC(=O)N(C)C[C@@H]1Oc2ccc(NC(=O)NC(C)C)cc2C(=O)N(C)C[C@H]1C | 9.69% (inactive) |
| COc1ccc(NC(=O)Nc2cccc3c2O[C@H](CN(C)Cc2ccncc2)[C@@H](C)CN([C@@H](C)CO)C3=O)cc1 | 3.69% (inactive) |
| S=C(NCCCc1cnc[nH]1)NCCCN(Cc1ccc(Cl)c(Cl)c1)c1ccc(Br)cn1 | 17% (inactive) |
| CCS(=O)(=O)Nc1ccc2c(c1)C(=O)N(C)[C@H]1CC[C@@H](CC(=O)N3CCCCC3)O[C@H]1CO2 | -5.88% (inactive) |
| Cc1ccccc1-c1ccc([C@H]2[C@@H](CO)N3C(=O)CN(C(=O)c4cccnc4)C[C@@H]23)cc1 | -14.5% (inactive) |
| CN1c2ccc(-c3cccc(F)c3)cc2[C@H]2[C@H](CCN2C(=O)C2CCCC2)[C@@H]1CO | -41.3% (inactive) |
| CCOc1ccc(CCNC(=O)COC(=O)CCS(=O)(=O)c2ccc(C)cc2)cc1OCC | 54.2% (active) |
| CCOc1ccc(NC(=O)CSc2nc3ccccc3c(=O)n2Cc2cccs2)cc1 | 60.2% (inactive) |
| O=C(COC(=O)c1cccc(Cl)c1)Nc1ccc2[nH]c(=O)[nH]c2c1 | 5.13% (inactive) |
| S=C(Cc1ccc(Cl)cc1)N1CCOCC1 | 9.43% (inactive) |
| COc1ccc2c3c([nH]c2c1)[C@@H](CO)N(Cc1ccc2c(c1)OCO2)CC31CN(C(=O)Nc2c(C)noc2C)C1 | 8.95% (inactive) |
| Cc1noc(C)c1NC(=O)N(C)C[C@@H]1OCCCC[C@@H](C)Oc2ccc(NC(=O)C3CCCCC3)cc2C(=O)N([C@@H](C)CO)C[C@H]1C | -7.43% (inactive) |
| COc1ccc(-c2cnc3c(c2)C(=O)N([C@@H](C)CO)C[C@@H](C)[C@H](CN(C)C(=O)C2CCCCC2)O3)cc1 | -13.6% (inactive) |
| CC(C)NC(=O)N(C)C[C@H]1Oc2ccc(NS(C)(=O)=O)cc2C(=O)N(C)C[C@@H]1C | -0.922% (inactive) |
| COC(=O)CSc1nc2ccccc2c(=O)n1Cc1ccccc1 | 50% (active) |
| O=C(/C=C/c1ccc(Cl)cc1)Nc1ccc(Br)cn1 | 3.4% (inactive) |
| Cc1cccc(C)c1NC(=O)C1CCCN1C(=O)OC(C)(C)C (stereo not given) | 2.21% (inactive) |
| COc1ccc(NC(=O)CN(C)S(=O)(=O)c2ccccc2)cc1OC | 8.5% (inactive) |
| O=C1[C@H](Cc2ccc(C(F)(F)F)cc2)CCn2nncc2COC[C@@H]2CCCCN12 | 1.36% (inactive) |
| CO[C@H]1CN(C)C(=O)c2cc(NS(=O)(=O)c3ccccc3C)ccc2OC[C@@H](C)NC[C@@H]1C | 2.17% (inactive) |
| COc1ccc(/C=C/C2=CC(C)(C)NC(=S)N2)c(OC)c1 | -2.56% (inactive) |
| COc1ccc2c3c([nH]c2c1)[C@H](CO)N(CC1CC1)CC31CN(C(=O)Nc2cccc(F)c2)C1 | -17.2% (inactive) |
